This note sets out measurements from PubChem BioAssay AID628 (Vanderbilt High Throughput Screening Facility, 2007).

The campaign covered roughly 64,000 compounds. About 2,200 (3.4%) were called active. This is one part of a sample in which actives are shown more often than they occur. A number with no mark means an inactive call.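 The calls were made as follows: active = calcium fluorescence response, raw or row-and-column corrected B-score, differing from the plate sample mean either way at a set confidence level, mostly lower; inactive = the rest.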

The target in the assay is Muscarinic acetylcholine receptor M1 (Rattus norvegicus) (UniProt P08482). Nature of the assay: antagonists of rat M1 muscarinic receptor (AID 628). Particulars: CHO-M1 cells, Fluo-4 calcium, ACh EC80 antagonist mode; at 10 µM; hits give low values.
Chain of Muscarinic acetylcholine receptor M1 (Rattus norvegicus) (P08482 whole entry, looked up): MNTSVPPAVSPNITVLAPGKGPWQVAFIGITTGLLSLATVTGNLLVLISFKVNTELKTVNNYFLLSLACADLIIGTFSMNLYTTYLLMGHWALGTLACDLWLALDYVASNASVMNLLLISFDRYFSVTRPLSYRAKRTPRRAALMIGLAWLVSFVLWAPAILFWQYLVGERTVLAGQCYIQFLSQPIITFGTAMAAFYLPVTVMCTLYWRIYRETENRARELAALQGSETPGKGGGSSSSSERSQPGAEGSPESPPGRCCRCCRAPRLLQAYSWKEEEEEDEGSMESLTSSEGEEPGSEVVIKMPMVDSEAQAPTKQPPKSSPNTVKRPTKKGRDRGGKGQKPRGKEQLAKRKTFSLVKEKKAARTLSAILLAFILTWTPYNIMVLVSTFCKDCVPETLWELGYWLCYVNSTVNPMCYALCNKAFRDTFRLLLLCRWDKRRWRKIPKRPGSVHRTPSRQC
Regarding `CC[N+]1(C)CCCC(OC(=O)C(O)(c2ccccc2)c2ccccc2)C1` (stereo not given), the B-score was -11.4 (active).

`CCc1nc2ccccc2c(=O)n1-c1cccc(OC)c1`: the B-score is -0.313.

For the compound `CC(=NCc1ccc2c(c1)OCO2)c1c(O)[nH]c(=O)[nH]c1=O`, the B-score is 0.0855.

With `CCOC(=O)c1c(C)c(C(=O)N2CCC3(CC2)OCCO3)c(C)n1CC`, the B-score was 0.059.

For the compound `CCOC(=O)C1SC2(C(F)(F)C(F)F)CC1(O)c1c(c(OC)c3occc3c1OC)O2` (stereo not given), the B-score was -2.3 (active).

For the compound `CCOC(=O)CC1=C(C(=O)OCC)C2(C(=O)N1)C(C(=O)OC)=C(N)Oc1ccccc12` (stereo not given), the B-score is 0.186.

`Fc1ccc(N2CCN(Cc3ccc4c(c3)OCO4)CC2)cc1`: the B-score is -2.36 (active).

Consider `Cc1nc2nc(C)c(CCC(=O)N3CCC4(CC3)OCCO4)c(C)n2n1`, for which the B-score is 0.0167.

Turning to `Cc1ccc(C)c(NC2=NCCCS2)c1`, the B-score was -1.64.

Consider `C[N+]12CN3CN(CN(C3)C1)C2`, for which the B-score is 0.464.

Consider `CCOC(=O)c1c(N)n(Cc2ccccc2)c2nc3ccccc3nc12`, for which the B-score is 0.91.

With `COc1ccc(C(=O)CC2C(=O)N(C)C(=O)N(C)C2=O)cc1`, the B-score is -0.22.

Turning to `CSC1=NP(=S)(SC)N(C)c2nc3n(c21)CCC3` (stereo not given), the B-score is -0.101.

On to `COc1ccccc1N=C1SCCCN1C`, for which the B-score is 0.926.

For the compound `CCC/C(=N\O)c1c[nH]c2ccccc12`, the B-score was -0.0862.

Turning to `CC12CN3CC(C)(CN(C1)C3c1cccs1)C2` (stereo not given), the B-score is -0.259.

As to `COc1ccc(C2NCc3ccc4c(c3-n3cccc32)OCO4)cc1OC` (stereo not given), the B-score is -4.39 (active).

In the case of `CNP1(NC)=Nc2nn(-c3ccccc3)c(N)c2C(c2ccccc2)=N1`, the B-score is 0.00862.

Regarding `O=c1c2ccccc2nc(-c2ccco2)n1-c1ccc(Br)cn1`, the B-score was -0.192.

In the case of `CCN(CC)P(=O)(Oc1cccc(C)c1)N(CC)CC`, the B-score was 0.467.

In the case of `COc1ccccc1CN1CCN(C(=O)Cc2ccccc2)CC1`, the B-score was 0.441.

Regarding `c1ccc(C2NCc3ccccc3-n3cccc32)cc1` (stereo not given), the B-score is -0.457.

For `CC(C)c1ccc(O)c(CN2CCN(c3ccccc3)CC2)c1`, the B-score was 0.336.

As to `COc1ccc(CN2CCN(c3ccccc3F)CC2)c(OC)c1`, the B-score is -2.11 (active).

Take `O=C1NC(=O)C(C/C=C/c2ccccc2)C(=O)N1`: the B-score is -0.333.
